Measurements as given in PubChem BioAssay AID1259349 (Broad Institute, 2017).
Where “and” joins values, the source holds several entries; their conditions need not be identical. Equal entries are not always repeated. Hit rate of the full screen: of about 17,000 compounds, about 1,100 (6.5%) were called active.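 How the source made its calls: active means z-score of -3 or lower, meaning strong loss of probe binding signal; inactive means the rest.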 Shown is part of a subset that was picked to be rich in actives. Some compounds were tested as several samples or in several runs, with calls that do not always agree.

Target: Insulin-degrading enzyme (Homo sapiens) (UniProt P14735)
Sequence (P14735 42-1019 limits assumed): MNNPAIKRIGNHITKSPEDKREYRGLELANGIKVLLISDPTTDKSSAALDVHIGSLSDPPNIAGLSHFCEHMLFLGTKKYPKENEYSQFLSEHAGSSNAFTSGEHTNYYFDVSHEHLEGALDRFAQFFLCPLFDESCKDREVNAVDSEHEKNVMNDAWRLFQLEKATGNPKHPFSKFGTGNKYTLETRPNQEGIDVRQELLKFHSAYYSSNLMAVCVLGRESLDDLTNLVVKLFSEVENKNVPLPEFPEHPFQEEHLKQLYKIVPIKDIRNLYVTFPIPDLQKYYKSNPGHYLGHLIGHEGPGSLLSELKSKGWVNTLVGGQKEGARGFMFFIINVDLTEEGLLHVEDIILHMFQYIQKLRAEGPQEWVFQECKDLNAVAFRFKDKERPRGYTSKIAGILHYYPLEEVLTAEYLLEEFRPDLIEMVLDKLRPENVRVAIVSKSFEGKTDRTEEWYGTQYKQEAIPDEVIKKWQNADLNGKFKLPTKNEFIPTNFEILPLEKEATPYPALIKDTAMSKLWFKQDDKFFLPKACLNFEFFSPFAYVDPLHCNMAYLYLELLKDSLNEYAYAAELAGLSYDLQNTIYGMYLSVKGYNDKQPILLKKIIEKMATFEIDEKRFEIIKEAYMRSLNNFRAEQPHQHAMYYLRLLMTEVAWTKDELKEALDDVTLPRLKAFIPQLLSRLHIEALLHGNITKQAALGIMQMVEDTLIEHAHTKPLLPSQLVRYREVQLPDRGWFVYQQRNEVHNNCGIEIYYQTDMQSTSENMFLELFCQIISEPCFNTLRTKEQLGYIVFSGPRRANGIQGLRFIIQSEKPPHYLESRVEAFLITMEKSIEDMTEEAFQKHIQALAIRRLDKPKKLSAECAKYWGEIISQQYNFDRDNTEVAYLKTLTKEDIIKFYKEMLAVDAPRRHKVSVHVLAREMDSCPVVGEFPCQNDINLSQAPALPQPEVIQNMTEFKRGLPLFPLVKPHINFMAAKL
Test: displacers of FL-6b probe from IDE – biochemical, fluorescence anisotropy, probe displacement, primary screen (AID 1259349);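 further: His-tagged human IDE residues 42-1019 made in E. coli with 30 nM FL-6b probe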
Details: purified IDE, FL-6b probe fluorescence polarization; at 20 µM; stronger effect = lower value

SMILES | z-score
C[C@@H]1CCCCO[C@H](CN(C)S(=O)(=O)c2cn(C)cn2)[C@H](C)CN([C@H](C)CO)C(=O)c2cc(N(C)C)ccc2O1 | -0.253 (inactive)
O=C1CN(S(=O)(=O)Cc2ccccc2)C[C@@H]2[C@@H](c3ccc(C#Cc4ccccc4)cc3)[C@@H](CO)N12 | -0.431 (inactive)
O=C(CN1CCOCC1)N1C[C@@H]2N[C@H](C1)C2c1ccc(-c2ccncc2)cc1 (stereo partly drawn) | 0.193 (inactive)
CC(=O)N1CCCCN2[C@H](C1)[C@@H](c1ccc(-c3ccc(F)cc3)cc1)[C@@H]2CO | 0.352 (inactive)
N#C[C@H]1[C@@H](c2ccc(-c3ccccc3F)cc2)[C@H](CO)N1C(=O)c1ccccn1 | -3.67 (active)
COc1cccc(S(=O)(=O)Nc2ccc3c(c2)[C@@H]2C[C@H](CC(=O)NC4CCCCC4)O[C@H](CO)[C@@H]2O3)c1 | 0.0301 (inactive)
N#C[C@@H]1[C@@H](c2ccc(-c3ccccc3)cc2)[C@@H](CO)N1C(=O)Cc1ccccc1 | 1.8 (inactive)
COc1ccccc1C#Cc1ccc([C@H]2[C@@H](C#N)N(C(=O)C3CCCCC3)[C@@H]2CO)cc1 | -7.41 (active)
Cc1ccc(-c2ccc(C3[C@H]4CNC[C@@H]3N4S(=O)(=O)c3ccccc3C)cc2)cc1 (stereo partly drawn) | 1.05 (inactive) and 2.8 (inactive)
O=C(C1CCC1)N1CC(=O)N2[C@@H](CO)[C@@H](c3ccc(C#Cc4cccc(F)c4)cc3)[C@@H]2C1 | -4.35 (active)
CCCC#Cc1ccc([C@H]2[C@@H](CO)N3C(=O)CN(C(=O)c4ccncc4)C[C@H]23)cc1 | 0.281 (inactive)
COCC(=O)N1CCCCN2[C@H](CO)[C@@H](c3ccc(-c4ccc(OC)cc4)cc3)[C@@H]2C1 | -2.67 (inactive)
O=C(C1CC1)N1CCCCN2[C@H](CO)[C@H](c3ccc(-c4cccc(F)c4)cc3)[C@H]2C1 | -6.38 (active)
OC[C@@H]1[C@@H](c2ccc(C#CC3(O)CCCC3)cc2)[C@@H]2CN(Cc3cncnc3)CCCCN12 | 0.144 (inactive)
COc1cccc(C#Cc2ccc([C@H]3[C@@H](CO)N(C(=O)c4ccccn4)[C@H]3C#N)cc2)c1 | 0.995 (inactive)
N#Cc1cccc(-c2ccc(C3[C@@H]4CNC[C@H]3N4)cc2)c1 (stereo partly drawn) | -0.64 (inactive)
COCC#Cc1ccc([C@@H]2[C@@H](CO)N3CCCCN(C(=O)COC)C[C@@H]23)cc1 | 1.49 (inactive)
N#Cc1cccc(-c2ccc3c(c2)[C@H]2[C@H](CCN2Cc2ccc4c(c2)OCO4)[C@@H](CO)N3)c1 | 1.22 (inactive)
N#C[C@H]1[C@H](c2ccc(-c3ccccc3)cc2)[C@@H](CO)N1C(=O)Cc1ccccc1 | 1.03 (inactive)
C[C@H](NC(=O)C[C@H]1CC[C@H]2[C@@H](COC[C@H](O)CN2C(=O)Nc2cccc(Cl)c2)O1)c1ccccc1 | 1.23 (inactive)
C[C@@H]1CN([C@H](C)CO)C(=O)c2cc(NC(=O)NC3CCCCC3)ccc2O[C@@H]1CN(C)S(C)(=O)=O | 0.86 (inactive)
CN(C)C(=O)c1ccc(-c2ccc([C@H]3[C@H](CO)N4CCCCN(S(C)(=O)=O)C[C@@H]34)cc2)cc1 | 4.37 (inactive)
O=C1NCCCOCc2cn(nn2)CC[C@@H]1Cc1ccc(-c2ccccc2)cc1 | -0.0302 (inactive)

SMILES | z-score
CCCNC(=O)N1[C@@H]2CNC[C@H]1C2c1ccc(-c2ccccc2)cc1 (stereo partly drawn) | 0.774 (inactive) and 1.73 (inactive)
N#Cc1ccc(-c2ccc([C@H]3[C@H](CO)N4C(=O)CN(C(=O)Cc5ccccc5)C[C@@H]34)cc2)cc1 | 1.44 (inactive)
O=C(c1cnccn1)N1CC(=O)N2[C@H](C1)[C@@H](c1ccc(C3=CCCCC3)cc1)[C@@H]2CO | 0.336 (inactive)
COc1cccc(-c2ccc(C3[C@H]4CNC[C@@H]3N4C(=O)Nc3ccc(F)cc3)cc2)c1 (stereo partly drawn) | -0.759 (inactive) and -1.81 (inactive)
CN(C)C(=O)c1cccc(-c2ccc([C@H]3[C@H](CO)N4C(=O)CN(C(=O)Cc5ccccc5)C[C@@H]34)cc2)c1 | 3.83 (inactive)
O=C(CN1CCOCC1)N1CCCCN2[C@@H](CO)[C@H](c3ccc(-c4ccccc4)cc3)[C@@H]2C1 | -0.926 (inactive)
CC(C)CC#Cc1ccc([C@H]2[C@H]3CN(C(=O)CN4CCOCC4)CC(=O)N3[C@H]2CO)cc1 | 4.32 (inactive)
COc1cccc(-c2ccc([C@@H]3[C@@H](CO)N(C(=O)c4ccccn4)[C@H]3C#N)cc2)c1 | -6.41 (active)
CCCC#Cc1ccc([C@H]2[C@@H](CO)N3C(=O)CN(C(=O)c4ccncc4)C[C@@H]23)cc1 | 3.16 (inactive)
O=C(C1CCOCC1)N1CC(=O)N2[C@H](CO)[C@H](c3ccc(C#Cc4cccc(F)c4)cc3)[C@H]2C1 | -19.3 (active)
O=C(c1ccccc1F)N1CC(=O)N2[C@H](CO)[C@@H](c3ccc(-c4cccnc4)cc3)[C@H]2C1 | -0.211 (inactive)
CCCC#Cc1ccc([C@@H]2[C@H](CO)N3CCCCN(S(=O)(=O)c4ccccc4F)C[C@@H]23)cc1 | -4.86 (active)
COCC(=O)N1CC2(C1)CN(Cc1ccccc1F)[C@@H](CO)c1[nH]c3cc(OC)ccc3c12 | -1.64 (inactive)
Cc1noc(C)c1S(=O)(=O)N(C)C[C@H]1Oc2ccc(N(C)C)cc2C(=O)N([C@H](C)CO)C[C@@H]1C | -1.17 (inactive)
CN(C)C(=O)c1cccc(-c2ccc([C@H]3[C@H]4CN(C(=O)Cc5ccccc5)CC(=O)N4[C@H]3CO)cc2)c1 | 1.91 (inactive)
CS(=O)(=O)Nc1ccc2c(c1)[C@@H]1C[C@H](CC(=O)NCc3cc(F)ccc3F)O[C@@H](CO)[C@@H]1O2 | -0.994 (inactive)
OC[C@@H]1[C@@H](c2ccc(-c3ccccc3F)cc2)[C@@H]2CN(Cc3cncnc3)CCCCN12 | -0.419 (inactive)
Cn1cnc(S(=O)(=O)N2C[C@@H]3N[C@H](C2)C3c2ccc(/C=C/c3ccccc3)cc2)c1 (stereo partly drawn) | -1.85 (inactive) and -5.13 (active)
COc1ccc(C#Cc2ccc([C@@H]3[C@@H](CO)N4C(=O)CN(C(=O)c5ccc(F)cc5)C[C@@H]34)cc2)cc1 | 0.452 (inactive)
COc1ccc(-c2ccc3c(c2)[C@@H]2[C@@H](CCN2C(=O)c2cccc(F)c2)[C@H](CO)N3)cc1 | 1.25 (inactive)
N#C[C@H]1[C@H](c2ccccc2)[C@@H](CO)N1C(=O)c1cccnc1 | 1.75 (inactive)
COc1ccc(NC(=O)N2CC(=O)N3[C@H](CO)[C@@H](c4ccc(-c5ccc(C)cc5)cc4)[C@H]3C2)cc1 | -0.113 (inactive)
N#C[C@@H]1[C@H](c2ccccc2-c2ccccc2F)[C@@H](CO)N1C(=O)C1CCOCC1 | 3.52 (inactive)

SMILES | z-score
CC(=O)N1CC2(C1)[C@H](c1ccccc1)[C@@H](CO)N2C(=O)Cc1ccccc1 | -0.887 (inactive)
COc1ccc2c3c([nH]c2c1)[C@@H](CO)N(Cc1cc(F)ccc1F)CC31CN(C(=O)C2CCC2)C1 | -1.31 (inactive)
O=C(c1ccncc1)N1CCCCN2[C@H](CO)[C@H](c3ccc(-c4ccccc4)cc3)[C@H]2C1 | -4.53 (active)
O=C(c1cnccn1)N1CC(=O)N2[C@H](C1)[C@H](c1ccc(/C=C/c3ccccc3)cc1)[C@@H]2CO | -7.53 (active)
N#C[C@@H]1[C@@H](c2ccc(-c3ccccc3F)cc2)[C@@H](CO)N1C(=O)c1ccccn1 | -6.83 (active)
N#Cc1cccc(-c2ccc(C3[C@H]4CNC[C@@H]3N4Cc3cncnc3)cc2)c1 (stereo partly drawn) | 1.3 (inactive)
Cc1cccc(-c2ccc([C@@H]3[C@H]4CN(C(=O)c5ccccc5)CC(=O)N4[C@H]3CO)cc2)c1 | -8.7 (active)
COc1ccc2c3c(n(C)c2c1)[C@@H](CO)N(CC1CC1)CC31CCN(C(=O)c2cccc(F)c2)CC1 | 0.882 (inactive)
C[C@@H]1COCc2cn(nn2)CC[C@H](C)C(=O)N1 | 0.508 (inactive)
C/C=C/c1ccc([C@H]2[C@@H](CNC(=O)NC(C)C)N(C(=O)C3CCC3)[C@H]2CO)cc1 | 1.01 (inactive)
O=C1CCCCn2nncc2COC[C@@H](Cc2ccccc2)N1 | 0.104 (inactive)
COc1ccc(CN2CCCCN3[C@H](C2)[C@H](c2ccc(-c4ccc(OC)cc4)cc2)[C@@H]3CO)cc1 | 3.61 (inactive)
N#C[C@@H]1N[C@H](CO)[C@@H]1c1ccc(/C=C/c2ccccc2)cc1 | 0.0442 (inactive)
CNC[C@@H]1OCCCC[C@H](C)Oc2ccc(NC(=O)Nc3ccc(OC)cc3)cc2C(=O)N([C@H](C)CO)C[C@@H]1C | 1.03 (inactive)
COc1ccc2c3c([nH]c2c1)[C@@H](CO)N(Cc1ccncc1)CC31CN(C(=O)CN(C)C)C1 | -0.567 (inactive)
C[C@@H]1CN([C@@H](C)CO)C(=O)c2cc(-c3ccc(C#N)cc3)cnc2O[C@@H]1CN(C)Cc1cccnc1 | 0.499 (inactive)
COc1cccc(-c2ccc([C@@H]3[C@@H](CO)N4C(=O)CN(C(=O)C5CCCCC5)C[C@H]34)cc2)c1 | -3.69 (active)
N#C[C@@H]1[C@H](c2ccccc2-c2ccccc2F)[C@@H](CO)N1C(=O)c1ccccn1 | -0.079 (inactive)
CCCC#Cc1ccc([C@H]2[C@H]3CN(C(=O)Nc4ccc(F)cc4)CC(=O)N3[C@H]2CO)cc1 | 3.77 (inactive)
COCC(=O)Nc1ccc2c(c1)OC[C@@H](C)N(Cc1ccccc1C(=O)O)C[C@@H](C)[C@H](OC)CN(C)C2=O | 1.82 (inactive)
CN(C)C(=O)c1ccc(-c2ccc([C@@H]3[C@H](C#N)N(C(=O)C4CC4)[C@H]3CO)cc2)cc1 | -0.273 (inactive)
CO[C@H]1CN(C)C(=O)c2cc(NC(=O)C3CC3)ccc2OC[C@@H](C)N(Cc2cc(F)ccc2F)C[C@H]1C | -1.43 (inactive)
